Reference: PubChem BioAssay (EPA / NIEHS)
Activity calls are given as the source filed them. Rule for the calls: active = hit-call score of the fitted dose curve at least 0.9, where 1 is the maximum; inactive = score below 0.9.

Tests used:
[1] = target: CCAAT/enhancer-binding protein beta (Homo sapiens) (UniProt P17676); experiment: ATG_C_EBP_CIS: Attagene CIS-FACTORIAL HepG2 Assay for human CCAAT/Enhancer Binding Protein (C/EBP) beta (AID 2282927); details: HepG2 Attagene cis-factorial transcription factor reporter; actives raise or lower the signal
CCAAT/enhancer-binding protein beta (Homo sapiens), sequence (P17676 whole entry, looked up, the tested form may be a part): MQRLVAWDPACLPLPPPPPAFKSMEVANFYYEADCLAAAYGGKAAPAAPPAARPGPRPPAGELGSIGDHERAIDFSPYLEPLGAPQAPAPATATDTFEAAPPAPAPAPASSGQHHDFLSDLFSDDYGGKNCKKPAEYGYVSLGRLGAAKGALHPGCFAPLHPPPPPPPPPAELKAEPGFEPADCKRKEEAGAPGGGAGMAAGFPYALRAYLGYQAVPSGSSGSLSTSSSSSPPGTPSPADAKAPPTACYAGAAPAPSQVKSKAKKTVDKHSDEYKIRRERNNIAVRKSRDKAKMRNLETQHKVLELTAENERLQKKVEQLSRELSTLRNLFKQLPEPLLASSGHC
How it was run: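 Chemical-treated HepG2 cells (24 h) bearing cis-regulated reporter constructs were processed for total RNA, then reverse transcription, PCR amplification, fluorescent primer extension and fragment analysis; gain- and loss-of-signal were fitted against DMSO.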

[2] = ATG_CMV_CIS: Attagene CIS-FACTORIAL HepG2 Assay for human CMV (Internal Marker) (AID 2282928); details: HepG2 CMV promoter reporter, transcription factor profiling; actives raise or lower the signal;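 note: endpoint acts as a background internal control marker rather than a target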
How it was run: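 Cell system: HepG2, transiently transfected multiple reporter units under cis promoters. Exposure: 24 h. Detection: RT-PCR, FAM labeling, HpaI digestion, capillary electrophoresis. Analysis: bidirectional, DMSO baseline.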

[3] = ATG_DR4_LXR_CIS: Attagene CIS-FACTORIAL HepG2 Assay for human Liver X Receptor (LXR), DR4 submotif (AID 2282929); details: HepG2 Attagene DR4 cis-reporter, mRNA transcription; actives raise or lower the signal
How it was run: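 DR4 cis-reporter in HepG2, 24 h exposure. Detection: RT-PCR, 6-FAM labelling, CE fragment analysis. Endpoint fitted bidirectionally, DMSO = baseline.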

[4] = target: Aryl hydrocarbon receptor (Homo sapiens) (UniProt P35869); experiment: ATG_Ahr_CIS: Attagene CIS-FACTORIAL HepG2 Assay for human Aryl Hydrocarbon Receptor (Ahr) (AID 2282930); details: HepG2 AhR cis-factorial reporter transcription; actives raise or lower the signal
Aryl hydrocarbon receptor (Homo sapiens), sequence (P35869 whole entry, looked up): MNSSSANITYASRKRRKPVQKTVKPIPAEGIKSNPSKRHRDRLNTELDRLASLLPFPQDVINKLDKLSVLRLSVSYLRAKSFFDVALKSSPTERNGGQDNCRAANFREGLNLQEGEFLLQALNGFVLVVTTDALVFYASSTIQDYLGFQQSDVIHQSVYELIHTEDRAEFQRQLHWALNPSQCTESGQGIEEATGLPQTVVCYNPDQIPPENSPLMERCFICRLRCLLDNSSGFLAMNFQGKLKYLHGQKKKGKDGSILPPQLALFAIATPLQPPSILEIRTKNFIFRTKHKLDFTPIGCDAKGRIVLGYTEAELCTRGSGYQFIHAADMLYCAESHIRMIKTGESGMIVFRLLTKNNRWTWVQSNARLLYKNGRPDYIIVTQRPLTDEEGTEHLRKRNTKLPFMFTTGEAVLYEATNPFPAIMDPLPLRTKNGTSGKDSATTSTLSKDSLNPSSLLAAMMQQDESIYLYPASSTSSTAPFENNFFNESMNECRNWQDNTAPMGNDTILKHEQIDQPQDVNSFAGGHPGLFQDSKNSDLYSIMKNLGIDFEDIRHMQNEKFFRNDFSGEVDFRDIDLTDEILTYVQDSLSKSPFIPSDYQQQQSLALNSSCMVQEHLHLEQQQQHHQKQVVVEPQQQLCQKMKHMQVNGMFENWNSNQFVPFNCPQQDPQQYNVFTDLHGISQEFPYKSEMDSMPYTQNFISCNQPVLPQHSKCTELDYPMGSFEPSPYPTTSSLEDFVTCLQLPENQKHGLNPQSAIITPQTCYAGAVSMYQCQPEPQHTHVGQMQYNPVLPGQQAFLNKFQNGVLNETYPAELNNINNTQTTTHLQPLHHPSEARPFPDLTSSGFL
How it was run: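 Following 24 h of chemical dosing, transfected HepG2 liver cells with cis-driven reporter units were lysed for RNA; reporter mRNA was quantified via RT-PCR and capillary electrophoresis, and responses fitted bidirectionally from DMSO.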

[5] = ATG_AP_1_CIS: Attagene CIS-FACTORIAL HepG2 Assay for human Activator Protein 1 (AP-1) (AID 2282931); details: HepG2 Attagene cis-factorial AP-1 reporter mRNA; actives raise or lower the signal
How it was run: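 Cis-regulated reporter units transiently expressed in HepG2 report endogenous transcription-factor activity. Signal: reporter mRNA at 24 h, via RT-PCR and fluorescent capillary electrophoresis. Endpoint derived by bidirectional fitting, DMSO as negative control.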

[6] = ATG_AP_2_CIS: Attagene CIS-FACTORIAL HepG2 Assay for human Activator Protein 2 (AP-2) (AID 2282932); details: HepG2 AP-2 cis-reporter, Attagene transcription factor profiling; actives raise or lower the signal
How it was run: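 Bidirectional curve fitting against DMSO was applied to reporter mRNA signals from HepG2 cells 24 h after dosing. Cis-promoter reporter units, transiently transfected, were read by RT-PCR plus capillary electrophoresis.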

[7] = ATG_BRE_CIS: Attagene CIS-FACTORIAL HepG2 Assay for human Bone Morphogenetic Protein (BMP) Response Element (BRE) (AID 2282933); details: HepG2 BMP response element reporter, Attagene transcription factor profiling; actives raise or lower the signal
How it was run: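 Transient MRTU transfection of human HepG2 liver cells; 24 h compound treatment; total RNA isolated, reverse-transcribed, PCR-amplified, 6-FAM labelled, HpaI-cut, capillary electrophoresis. DMSO = negative control/baseline, bidirectional fit.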

[8] = target: Retinoic acid receptor alpha (Homo sapiens) (UniProt P10276); experiment: ATG_DR5_RAR_CIS: Attagene CIS-FACTORIAL HepG2 Assay for human Retinoic Acid Receptor Alpha (RARE), DR5 submotif (AID 2282934); details: HepG2 Attagene cis-factorial RARE DR5 reporter, mRNA; actives raise or lower the signal
Retinoic acid receptor alpha (Homo sapiens), sequence (P10276 whole entry, looked up): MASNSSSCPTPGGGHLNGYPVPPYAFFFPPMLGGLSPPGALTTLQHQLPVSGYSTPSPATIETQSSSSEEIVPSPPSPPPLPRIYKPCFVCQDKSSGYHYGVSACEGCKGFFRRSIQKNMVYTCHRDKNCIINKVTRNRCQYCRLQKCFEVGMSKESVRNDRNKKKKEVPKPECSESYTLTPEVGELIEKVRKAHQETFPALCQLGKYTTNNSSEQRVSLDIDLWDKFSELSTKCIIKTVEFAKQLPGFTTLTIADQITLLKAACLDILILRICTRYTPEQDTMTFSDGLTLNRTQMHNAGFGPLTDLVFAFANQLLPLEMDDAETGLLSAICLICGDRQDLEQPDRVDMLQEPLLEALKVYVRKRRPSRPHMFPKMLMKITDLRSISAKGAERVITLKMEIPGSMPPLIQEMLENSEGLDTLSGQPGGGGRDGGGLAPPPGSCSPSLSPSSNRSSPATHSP
How it was run: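 Transfected HepG2 reporter cells are exposed to chemicals for 24 h. Then RNA is extracted and the DR5 element reporter transcript is measured by RT-PCR and capillary electrophoresis, with bidirectional curve fitting relative to DMSO.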

[9] = target: Transcription factor E2F1 (Homo sapiens) (UniProt Q01094); experiment: ATG_E2F_CIS: Attagene CIS-FACTORIAL HepG2 Assay for human E2F Transcription Factor 1 (AID 2282935); details: HepG2 Attagene cis-reporter, E2F reporter RNA transcripts; actives raise or lower the signal
Transcription factor E2F1 (Homo sapiens), sequence (Q01094 whole entry, looked up): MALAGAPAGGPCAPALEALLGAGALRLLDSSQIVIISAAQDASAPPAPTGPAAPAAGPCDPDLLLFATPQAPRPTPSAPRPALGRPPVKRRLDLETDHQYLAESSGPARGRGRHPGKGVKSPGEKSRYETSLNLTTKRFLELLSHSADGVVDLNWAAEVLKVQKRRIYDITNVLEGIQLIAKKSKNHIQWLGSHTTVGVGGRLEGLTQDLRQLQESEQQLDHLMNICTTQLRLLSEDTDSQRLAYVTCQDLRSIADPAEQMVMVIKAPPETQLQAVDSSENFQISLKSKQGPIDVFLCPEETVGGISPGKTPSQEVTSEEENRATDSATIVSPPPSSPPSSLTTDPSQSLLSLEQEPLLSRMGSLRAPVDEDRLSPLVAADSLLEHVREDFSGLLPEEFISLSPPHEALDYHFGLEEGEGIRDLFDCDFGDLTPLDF
How it was run: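 Multiplexed cis-reporter assay: HepG2, transient transfection, 24 h dosing, mRNA quantitation by labeled RT-PCR and CE.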

[10] = ATG_E_Box_CIS: Attagene CIS-FACTORIAL HepG2 Assay for human Enhancer Box (E-box) (AID 2282936); details: HepG2 E-box cis-reporter transcription, actives raise or lower the signal
How it was run: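 Multiplexed CIS reporter system in transiently transfected HepG2 cells measures native transcription factor activity. Reporter RNA after 24 h exposure is profiled by RT-PCR-capillary electrophoresis.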

[11] = ATG_M_61_CIS: Attagene CIS-FACTORIAL HepG2 Assay for M61 Transcription Factor (Internal Marker) (AID 2282937); details: HepG2 Attagene CIS-FACTORIAL M61 internal marker reporter; actives raise or lower the signal
How it was run: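 Background-control endpoint: HepG2 cells with cis-regulated reporter constructs, 24 h exposure, reporter mRNA detected via fluorescent primer extension and capillary electrophoresis; values from bidirectional fitting with DMSO baseline.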

[12] = ATG_EGR_CIS: Attagene CIS-FACTORIAL HepG2 Assay for human Early Growth Response 1 (EGR1) (AID 2282938); details: HepG2 Attagene CIS-FACTORIAL EGR reporter mRNA; actives raise or lower the signal
How it was run: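 Endpoint derived by bidirectional fitting versus DMSO vehicle. Method: cis-promoter reporter units transfected into HepG2, 24 h dosing, RNA isolation, RT-PCR with 6-FAM primer extension and HpaI digestion, then capillary electrophoresis fluorescence detection.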

[13] = ATG_M_19_CIS: Attagene CIS-FACTORIAL HepG2 Assay for M19 Transcription Factor (Internal Marker) (AID 2282939); details: HepG2 Attagene CIS-FACTORIAL M19 internal marker reporter; actives raise or lower the signal
How it was run: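 Transfect HepG2 with MRTU reporter library → dose chemical, 24 h → isolate total RNA, reverse-transcribe with oligo(dT) → PCR, 6-FAM label, HpaI cut (2 h, 37 C) → capillary electrophoresis. Bidirectional fit vs DMSO.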

[14] = ATG_Ets_CIS: Attagene CIS-FACTORIAL HepG2 Assay for human Erythroblast Transformation Specific (ETS) (AID 2282941); details: HepG2 ETS cis-reporter transcription, actives raise or lower the signal
How it was run: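 After transient cis-reporter transfection, HepG2 cells receive test chemical for 24 h. Reporter mRNA levels, measured by RT-PCR and capillary electrophoresis fluorescence, are analysed bidirectionally relative to the DMSO baseline.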

[15] = target: Hepatocyte nuclear factor 3-beta (Homo sapiens) (UniProt Q9Y261); experiment: ATG_FoxA2_CIS: Attagene CIS-FACTORIAL HepG2 Assay for human Forkhead box A2 (FOXA2) (AID 2282942); details: HepG2 cis-reporter transcription factor activity, 24 h; actives raise or lower the signal
Hepatocyte nuclear factor 3-beta (Homo sapiens), sequence (Q9Y261 whole entry, looked up): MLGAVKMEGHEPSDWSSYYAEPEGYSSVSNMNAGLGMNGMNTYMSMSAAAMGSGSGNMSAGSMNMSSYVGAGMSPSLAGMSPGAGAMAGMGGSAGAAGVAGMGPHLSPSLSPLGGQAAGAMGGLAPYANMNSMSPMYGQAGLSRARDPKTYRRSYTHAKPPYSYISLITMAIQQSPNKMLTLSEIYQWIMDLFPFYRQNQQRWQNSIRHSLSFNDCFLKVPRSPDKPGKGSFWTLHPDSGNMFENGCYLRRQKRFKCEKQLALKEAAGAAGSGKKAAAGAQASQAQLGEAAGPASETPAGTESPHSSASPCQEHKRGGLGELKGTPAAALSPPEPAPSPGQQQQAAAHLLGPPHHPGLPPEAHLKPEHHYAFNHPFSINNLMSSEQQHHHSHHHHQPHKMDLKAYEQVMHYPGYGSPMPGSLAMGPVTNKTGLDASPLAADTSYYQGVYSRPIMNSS
How it was run: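 Measured: reporter mRNA induction or loss in HepG2 transiently carrying multiple cis-regulated reporter units, 24 h after dosing. Quantified by RT-PCR plus capillary electrophoresis, normalised to DMSO.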

[16] = ATG_FoxO_CIS: Attagene CIS-FACTORIAL HepG2 Assay for human Forkhead box O (FoxO) (AID 2282943); details: HepG2 Attagene cis-reporter, FoxO element, mRNA; actives raise or lower the signal
How it was run: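 24 h chemical exposure, HepG2 with transient cis-MRTU transfection. RNA extraction, oligo(dT) RT, reporter-specific PCR, primer-extension labelling, HpaI digestion, CE fragment analysis; bidirectional fit, DMSO baseline.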

[17] = ATG_GATA_CIS: Attagene CIS-FACTORIAL HepG2 Assay for human GATA Binding Protein (AID 2282944); details: HepG2 GATA cis-element reporter, Attagene multiplex mRNA; actives raise or lower the signal
How it was run: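 Transient MRTU transfection, HepG2, 24 h compound exposure. Total RNA → oligo(dT) RT → PCR → 6-FAM primer extension → HpaI cut → CE. Bidirectional fit vs DMSO.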

[18] = ATG_GLI_CIS: Attagene CIS-FACTORIAL HepG2 Assay for human Zinc Finger Protein GLI1 (AID 2282945); details: HepG2, Attagene cis-factorial reporter mRNA, GLI element; actives raise or lower the signal
How it was run: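 HepG2 cells transiently transfected with cis-promoter multiplexed reporter units report endogenous transcription factor activity. After 24 h chemical exposure, reporter mRNA was quantified by RT-PCR, 6-FAM labelling, HpaI digestion and capillary electrophoresis, with bidirectional fitting against DMSO.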

Measured: AC50

COc1ccc(N=Nc2cc(C)c(N=Nc3ccc(S(=O)(=O)O)cc3)cc2OC)cc1
active: [1] 42.9 µM | [3] 74.3 µM | [4] 4.25 µM | [10] 100 µM | [14] 166 µM | [17] 100 µM
inactive: all other assays above

CCOC(=O)[C@@H](C)Oc1ccc(Oc2nc3ccc(Cl)cc3o2)cc1
active: [3] 152 µM | [7] 156 µM
not listed: [2] | [18]
inactive: all other assays above

C=C(C)C(=O)OCCOCCOCCOC(=O)C(=C)C
inactive: all assays above

CS(C)=O
not listed: [6]
inactive: all other assays above

CC(C)(C)CC(C)(C)c1ccc(OCCOCC[N+](C)(C)Cc2ccccc2)cc1
active: [2] 14.8 µM | [3] 8.35 µM | [10] 12.3 µM
not listed: [5] | [9]
inactive: all other assays above

CCC1(C)NC(=O)NC1=O (configuration not stated)
inactive: all assays above

O=C1OC2(c3ccccc31)c1ccc(O)c(Br)c1Oc1c2ccc(O)c1Br
not listed: [4]
inactive: all other assays above

CC(C=O)Cc1ccc(C(C)(C)C)cc1 (configuration not stated)
inactive: all assays above

CC=Cc1ccc(OC)c(OC)c1
not listed: [8]
inactive: all other assays above

OCCOCCN1CCN(C2=Nc3ccccc3Sc3ccccc32)CC1
active: [4] 113 µM
not listed: [2]
inactive: all other assays above
